Results: ChEMBL document CHEMBL1961873, “Compounds: GSK PKIS; Assays: Nanosyn kinase panel” (2012)

Experiments:
[1] = target: Calcium/calmodulin-dependent protein kinase type II subunit alpha (Homo sapiens) (UniProt Q9UQM7); conditions: at 1 µM;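 also: reported value is a mean percent inhibition of CAMK2A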
[2] = target: Calcium/calmodulin-dependent protein kinase type II subunit delta (Homo sapiens) (UniProt Q13557); conditions: at 0.1 µM
[3] = target: Calcium/calmodulin-dependent protein kinase type II subunit delta (Homo sapiens) (UniProt Q13557); conditions: at 1 µM
[4] = target: T1, Calcium/calmodulin-dependent protein kinase type IV (Homo sapiens) (UniProt Q16566); conditions: at 0.1 µM
T1 sequence (whole entry): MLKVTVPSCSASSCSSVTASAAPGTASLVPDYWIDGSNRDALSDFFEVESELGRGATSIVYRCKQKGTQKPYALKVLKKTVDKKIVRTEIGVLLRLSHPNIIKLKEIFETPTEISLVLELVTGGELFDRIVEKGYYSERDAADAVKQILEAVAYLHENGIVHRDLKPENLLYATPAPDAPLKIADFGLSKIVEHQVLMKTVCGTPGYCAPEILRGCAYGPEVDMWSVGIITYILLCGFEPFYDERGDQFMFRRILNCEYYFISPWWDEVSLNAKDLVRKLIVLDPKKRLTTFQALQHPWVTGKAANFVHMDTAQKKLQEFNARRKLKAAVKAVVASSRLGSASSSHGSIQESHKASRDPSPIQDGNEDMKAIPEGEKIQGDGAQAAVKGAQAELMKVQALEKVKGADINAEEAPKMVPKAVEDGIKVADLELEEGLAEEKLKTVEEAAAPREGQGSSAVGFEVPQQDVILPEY

[5] = target: T1, Calcium/calmodulin-dependent protein kinase type IV (Homo sapiens); conditions: at 1 µM
[6] = target: T2, Serine/threonine-protein kinase Chk1 (Homo sapiens) (UniProt O14757); conditions: at 0.1 µM
T2 sequence (whole entry): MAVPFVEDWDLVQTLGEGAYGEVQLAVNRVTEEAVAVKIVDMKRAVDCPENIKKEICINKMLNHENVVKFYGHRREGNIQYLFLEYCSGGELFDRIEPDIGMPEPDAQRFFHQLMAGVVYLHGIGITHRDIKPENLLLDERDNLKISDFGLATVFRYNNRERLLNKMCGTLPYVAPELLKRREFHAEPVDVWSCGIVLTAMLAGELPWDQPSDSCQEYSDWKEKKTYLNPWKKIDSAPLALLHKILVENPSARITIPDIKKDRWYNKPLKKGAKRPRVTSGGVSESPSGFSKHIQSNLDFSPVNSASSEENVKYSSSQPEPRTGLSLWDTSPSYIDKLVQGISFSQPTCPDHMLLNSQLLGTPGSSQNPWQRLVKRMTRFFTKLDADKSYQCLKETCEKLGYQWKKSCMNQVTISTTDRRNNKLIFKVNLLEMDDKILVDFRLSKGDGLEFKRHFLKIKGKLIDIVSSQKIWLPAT

[7] = target: T2, Serine/threonine-protein kinase Chk1 (Homo sapiens); conditions: at 1 µM
[8] = target: Serine/threonine-protein kinase Chk2 (Homo sapiens) (UniProt O96017); conditions: at 0.1 µM
Sequence of Serine/threonine-protein kinase Chk2 (Homo sapiens) (O96017 whole entry): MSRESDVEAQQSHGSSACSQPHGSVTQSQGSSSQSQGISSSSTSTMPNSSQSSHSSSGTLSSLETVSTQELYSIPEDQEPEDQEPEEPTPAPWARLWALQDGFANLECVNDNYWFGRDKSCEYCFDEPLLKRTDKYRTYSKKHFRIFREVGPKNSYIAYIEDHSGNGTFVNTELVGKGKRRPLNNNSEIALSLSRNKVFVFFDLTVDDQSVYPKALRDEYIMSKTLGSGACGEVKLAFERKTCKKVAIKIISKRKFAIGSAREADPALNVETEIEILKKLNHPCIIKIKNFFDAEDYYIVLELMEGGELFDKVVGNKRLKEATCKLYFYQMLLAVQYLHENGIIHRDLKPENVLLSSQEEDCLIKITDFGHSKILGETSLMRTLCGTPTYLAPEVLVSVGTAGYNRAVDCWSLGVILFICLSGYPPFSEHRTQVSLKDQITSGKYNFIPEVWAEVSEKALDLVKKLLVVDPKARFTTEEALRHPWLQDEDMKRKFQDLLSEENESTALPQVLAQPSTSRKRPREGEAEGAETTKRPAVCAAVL

[9] = target: Serine/threonine-protein kinase Chk2 (Homo sapiens) (UniProt O96017); conditions: at 1 µM
[10] = target: Death-associated protein kinase 1 (Homo sapiens) (UniProt P53355); conditions: at 0.1 µM
Sequence of Death-associated protein kinase 1 (Homo sapiens) (P53355 whole entry, looked up): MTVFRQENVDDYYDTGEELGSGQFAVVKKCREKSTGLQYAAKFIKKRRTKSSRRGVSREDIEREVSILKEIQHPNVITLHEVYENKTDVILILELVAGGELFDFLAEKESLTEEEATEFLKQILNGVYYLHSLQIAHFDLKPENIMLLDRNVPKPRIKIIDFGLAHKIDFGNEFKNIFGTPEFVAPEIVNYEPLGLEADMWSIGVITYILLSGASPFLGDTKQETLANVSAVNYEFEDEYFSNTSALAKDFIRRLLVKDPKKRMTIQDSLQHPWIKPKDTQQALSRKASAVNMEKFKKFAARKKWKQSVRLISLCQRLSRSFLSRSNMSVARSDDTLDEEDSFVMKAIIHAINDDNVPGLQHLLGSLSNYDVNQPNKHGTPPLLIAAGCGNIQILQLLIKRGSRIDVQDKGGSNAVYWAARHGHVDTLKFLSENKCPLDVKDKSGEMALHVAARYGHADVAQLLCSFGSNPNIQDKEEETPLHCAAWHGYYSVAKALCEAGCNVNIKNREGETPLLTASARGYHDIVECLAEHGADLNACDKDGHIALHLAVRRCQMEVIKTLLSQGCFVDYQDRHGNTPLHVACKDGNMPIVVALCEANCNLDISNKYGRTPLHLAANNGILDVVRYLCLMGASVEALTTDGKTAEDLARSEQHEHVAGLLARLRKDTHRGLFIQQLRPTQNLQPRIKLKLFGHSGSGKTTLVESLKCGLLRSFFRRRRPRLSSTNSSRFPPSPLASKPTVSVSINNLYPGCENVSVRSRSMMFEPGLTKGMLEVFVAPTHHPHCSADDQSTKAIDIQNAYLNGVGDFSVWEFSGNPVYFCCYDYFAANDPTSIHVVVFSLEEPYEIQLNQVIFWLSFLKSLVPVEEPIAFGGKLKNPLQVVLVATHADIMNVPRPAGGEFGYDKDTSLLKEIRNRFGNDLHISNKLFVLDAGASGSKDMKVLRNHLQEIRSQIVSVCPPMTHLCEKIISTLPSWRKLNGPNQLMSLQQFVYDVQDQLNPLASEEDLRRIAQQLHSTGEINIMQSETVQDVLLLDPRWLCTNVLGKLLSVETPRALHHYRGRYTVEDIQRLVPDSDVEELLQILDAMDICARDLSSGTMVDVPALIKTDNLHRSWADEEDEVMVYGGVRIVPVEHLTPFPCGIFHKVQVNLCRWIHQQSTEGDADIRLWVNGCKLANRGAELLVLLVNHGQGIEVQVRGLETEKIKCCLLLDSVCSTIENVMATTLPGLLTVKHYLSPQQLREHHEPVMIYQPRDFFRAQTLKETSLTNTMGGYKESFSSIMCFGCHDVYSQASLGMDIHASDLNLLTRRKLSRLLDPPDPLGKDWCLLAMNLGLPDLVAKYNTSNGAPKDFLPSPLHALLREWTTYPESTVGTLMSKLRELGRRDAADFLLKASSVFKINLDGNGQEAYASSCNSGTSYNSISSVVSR

[11] = target: Death-associated protein kinase 1 (Homo sapiens) (UniProt P53355); conditions: at 1 µM
[12] = target: T3, Serine/threonine-protein kinase DCLK2 (Homo sapiens) (UniProt Q8N568); conditions: at 0.1 µM
T3 sequence (whole entry): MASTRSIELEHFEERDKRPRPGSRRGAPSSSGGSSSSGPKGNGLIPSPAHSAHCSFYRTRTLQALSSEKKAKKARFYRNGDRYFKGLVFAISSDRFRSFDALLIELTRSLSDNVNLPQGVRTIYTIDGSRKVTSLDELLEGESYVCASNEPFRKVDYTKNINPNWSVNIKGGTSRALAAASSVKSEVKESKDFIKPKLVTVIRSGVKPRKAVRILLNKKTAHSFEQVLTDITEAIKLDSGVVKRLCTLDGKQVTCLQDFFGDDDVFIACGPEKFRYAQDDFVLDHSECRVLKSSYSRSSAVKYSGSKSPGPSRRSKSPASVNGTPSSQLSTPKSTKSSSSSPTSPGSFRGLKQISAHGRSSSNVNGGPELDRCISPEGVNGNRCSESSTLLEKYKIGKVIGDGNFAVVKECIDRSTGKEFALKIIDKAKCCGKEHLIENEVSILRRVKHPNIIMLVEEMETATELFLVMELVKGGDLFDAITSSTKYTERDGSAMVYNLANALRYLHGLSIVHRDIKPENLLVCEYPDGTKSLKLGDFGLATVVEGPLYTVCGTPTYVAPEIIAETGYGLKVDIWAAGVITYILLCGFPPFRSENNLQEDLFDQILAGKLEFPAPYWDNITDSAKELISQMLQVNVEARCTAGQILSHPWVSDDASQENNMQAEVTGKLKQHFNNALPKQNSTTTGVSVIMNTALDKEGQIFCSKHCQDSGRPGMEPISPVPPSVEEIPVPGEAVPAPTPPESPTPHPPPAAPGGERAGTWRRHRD

[13] = target: T3, Serine/threonine-protein kinase DCLK2 (Homo sapiens); conditions: at 1 µM
[14] = target: MAP kinase-activated protein kinase 2 (Homo sapiens) (UniProt P49137); conditions: at 0.1 µM
Sequence of MAP kinase-activated protein kinase 2 (Homo sapiens) (P49137 whole entry, looked up): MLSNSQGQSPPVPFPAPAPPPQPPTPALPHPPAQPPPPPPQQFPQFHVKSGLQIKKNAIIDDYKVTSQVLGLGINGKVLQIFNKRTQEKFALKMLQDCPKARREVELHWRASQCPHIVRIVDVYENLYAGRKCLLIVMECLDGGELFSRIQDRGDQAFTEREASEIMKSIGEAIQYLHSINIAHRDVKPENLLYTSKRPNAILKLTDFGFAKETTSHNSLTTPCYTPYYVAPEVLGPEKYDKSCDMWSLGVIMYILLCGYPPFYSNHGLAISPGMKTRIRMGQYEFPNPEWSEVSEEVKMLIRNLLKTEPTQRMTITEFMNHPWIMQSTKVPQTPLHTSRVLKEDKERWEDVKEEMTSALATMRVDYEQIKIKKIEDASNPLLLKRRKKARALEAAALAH

[15] = target: MAP kinase-activated protein kinase 2 (Homo sapiens) (UniProt P49137); conditions: at 1 µM
[16] = target: MAP kinase-activated protein kinase 3 (Homo sapiens) (UniProt Q16644); conditions: at 0.1 µM
Sequence of MAP kinase-activated protein kinase 3 (Homo sapiens) (Q16644 whole entry, looked up): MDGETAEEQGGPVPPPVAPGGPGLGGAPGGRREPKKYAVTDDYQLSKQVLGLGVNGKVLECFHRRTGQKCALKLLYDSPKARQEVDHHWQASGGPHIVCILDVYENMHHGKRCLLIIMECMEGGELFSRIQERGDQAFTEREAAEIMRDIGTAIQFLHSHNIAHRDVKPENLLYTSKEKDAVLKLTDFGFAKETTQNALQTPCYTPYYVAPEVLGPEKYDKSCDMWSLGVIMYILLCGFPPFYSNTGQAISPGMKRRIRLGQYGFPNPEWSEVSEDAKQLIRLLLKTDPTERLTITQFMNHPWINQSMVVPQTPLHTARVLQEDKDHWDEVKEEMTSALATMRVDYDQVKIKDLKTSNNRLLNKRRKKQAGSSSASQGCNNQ

[17] = target: MAP kinase-activated protein kinase 3 (Homo sapiens) (UniProt Q16644); conditions: at 1 µM
[18] = target: Serine/threonine-protein kinase MARK1 (Homo sapiens) (UniProt Q9P0L2); conditions: at 0.1 µM
Sequence of Serine/threonine-protein kinase MARK1 (Homo sapiens) (Q9P0L2 whole entry, looked up): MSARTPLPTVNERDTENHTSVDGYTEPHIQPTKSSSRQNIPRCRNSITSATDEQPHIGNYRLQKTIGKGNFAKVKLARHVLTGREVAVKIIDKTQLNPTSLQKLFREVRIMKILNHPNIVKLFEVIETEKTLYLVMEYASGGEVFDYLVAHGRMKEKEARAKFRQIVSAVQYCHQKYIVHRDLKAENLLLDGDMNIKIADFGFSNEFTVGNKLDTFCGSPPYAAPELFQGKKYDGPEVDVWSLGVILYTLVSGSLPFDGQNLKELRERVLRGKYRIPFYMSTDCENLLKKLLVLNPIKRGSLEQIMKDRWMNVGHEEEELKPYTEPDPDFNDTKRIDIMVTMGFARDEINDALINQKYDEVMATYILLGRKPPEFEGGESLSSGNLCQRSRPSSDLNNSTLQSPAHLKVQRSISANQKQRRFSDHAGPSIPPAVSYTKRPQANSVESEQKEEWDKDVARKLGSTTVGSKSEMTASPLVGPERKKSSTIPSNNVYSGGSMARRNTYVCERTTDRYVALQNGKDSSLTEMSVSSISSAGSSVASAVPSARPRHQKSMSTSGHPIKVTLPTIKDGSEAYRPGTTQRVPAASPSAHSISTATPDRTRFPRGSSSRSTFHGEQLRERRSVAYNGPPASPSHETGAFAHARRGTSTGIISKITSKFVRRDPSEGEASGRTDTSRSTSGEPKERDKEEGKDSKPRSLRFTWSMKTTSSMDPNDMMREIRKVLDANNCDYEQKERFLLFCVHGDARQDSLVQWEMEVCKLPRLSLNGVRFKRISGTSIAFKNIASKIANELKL

[19] = target: Serine/threonine-protein kinase MARK1 (Homo sapiens) (UniProt Q9P0L2); conditions: at 1 µM
[20] = target: MAP/microtubule affinity-regulating kinase 3 (Homo sapiens) (UniProt P27448); conditions: at 0.1 µM;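 also: mean percent inhibition of MARK3 kinase activity, measured within the GSK PKIS screening panel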

Sequence of Calcium/calmodulin-dependent protein kinase type II subunit alpha (Homo sapiens) (Q9UQM7 whole entry): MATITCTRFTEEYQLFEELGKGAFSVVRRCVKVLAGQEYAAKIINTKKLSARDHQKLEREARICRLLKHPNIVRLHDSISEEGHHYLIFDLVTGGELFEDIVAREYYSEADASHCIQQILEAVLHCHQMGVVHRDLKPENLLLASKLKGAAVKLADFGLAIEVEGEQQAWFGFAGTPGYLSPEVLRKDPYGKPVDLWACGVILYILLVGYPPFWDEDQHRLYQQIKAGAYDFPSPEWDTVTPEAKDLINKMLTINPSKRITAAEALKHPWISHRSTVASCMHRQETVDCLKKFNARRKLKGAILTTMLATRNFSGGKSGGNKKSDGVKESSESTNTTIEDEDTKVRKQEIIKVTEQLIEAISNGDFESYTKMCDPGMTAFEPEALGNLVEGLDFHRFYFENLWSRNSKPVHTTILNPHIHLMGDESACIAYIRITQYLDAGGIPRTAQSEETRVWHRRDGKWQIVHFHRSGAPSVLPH
Sequence of Calcium/calmodulin-dependent protein kinase type II subunit delta (Homo sapiens) (Q13557 whole entry): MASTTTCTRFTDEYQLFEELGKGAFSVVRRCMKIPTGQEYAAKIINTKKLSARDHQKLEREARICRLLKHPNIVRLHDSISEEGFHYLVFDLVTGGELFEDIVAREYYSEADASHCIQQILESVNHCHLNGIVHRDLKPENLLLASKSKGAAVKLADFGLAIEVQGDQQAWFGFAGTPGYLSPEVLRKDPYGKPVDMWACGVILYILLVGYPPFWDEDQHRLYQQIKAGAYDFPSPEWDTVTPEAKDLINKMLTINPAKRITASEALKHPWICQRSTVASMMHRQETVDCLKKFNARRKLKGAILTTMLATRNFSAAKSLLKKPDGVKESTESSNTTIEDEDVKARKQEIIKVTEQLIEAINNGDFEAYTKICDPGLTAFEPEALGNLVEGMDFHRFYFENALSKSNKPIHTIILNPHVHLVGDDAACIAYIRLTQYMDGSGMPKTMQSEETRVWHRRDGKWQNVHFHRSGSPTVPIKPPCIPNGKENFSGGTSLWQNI

SMILES	inhibition [1] [%]	inhibition [2] [%]	inhibition [3] [%]	inhibition [4] [%]	inhibition [5] [%]	inhibition [6] [%]	inhibition [7] [%]	inhibition [8] [%]	inhibition [9] [%]	inhibition [10] [%]	inhibition [11] [%]	inhibition [12] [%]	inhibition [13] [%]	inhibition [14] [%]	inhibition [15] [%]	inhibition [16] [%]	inhibition [17] [%]	inhibition [18] [%]	inhibition [19] [%]	inhibition [20] [%]
Fc1ccc(-c2c(-c3ccncc3)nc3n2CCS3)cc1	0.88	1.78	2.01	1.18	-0.25	0.42	2.88	1.49	0.52	-0.64	-1.77	-5.23	-4.37	0.4	0.36	1.43	1.3	2.07	3.24	1.44
COC(=O)Nc1nc2ccc(Sc3ccc(NC(=O)Nc4cc(C(F)(F)F)ccc4F)cc3)cc2[nH]1	4.35	1.39	2.79	0.44	1.75	2.81	1.17	-0.98	0.37	3.64	4.23	-1.02	0.05	0.97	0.6	4.28	12.6	1.73	2.38	1.35
Fc1ccc(-c2nc3n(c2-c2ccncc2)CCS3)cc1	3.82	4.18	4.28	0.62	0.23	0.32	3.69	2.74	3.47	2.36	2.21	-0.75	-3.53	0.87	0.79	8.6	19.8	4.51	4.67	3.87
Nc1nccc(-c2c(-c3ccc(F)cc3)ncn2C2CCC(O)CC2)n1 (stereo not given)	-3.25	-1.92	1.53	9.35	-0.1	-3.08	0.13	-1.95	-1.72	-1.1	-0.38	-1.66	5.59	-1.26	-1.57	30	36.4	-0.13	0.51	-1.63
C/C(Nc1ccc(S(N)(=O)=O)cc1)=C1/C(=O)Nc2ccccc21	-2.07	-2.27	3.2	-2.35	-0.89	4.5	10.1	-0.44	14.5	1.47	1.66	4.83	2.32	-0.92	-0.57	-0.79	-0.11	4.3	32.8	2.37
Cc1ccc(NC(=O)c2ccoc2)cc1-c1ccc(C(=O)NCC2CC2)cc1	-3.72	1.18	-0.48	-0.8	-1.43	2	1.01	1.96	1.43	3.89	4.7	-0.46	-0.45	0.09	-0.32	20	30.9	0.5	1.39	1.61
COc1ccc(-c2ccc3c(NC(=O)C4CC4)n[nH]c3n2)cc1	0.75	0.17	1.7	-1.51	-2.95	2.25	1.88	0.78	1.92	2.58	3.76	-1.52	2.41	1.32	1.4	1.44	3.8	1.93	5.02	2.03
NS(=O)(=O)c1ccc(N/N=C2\C(=O)Nc3ccc(C(=O)NCCCn4ccnc4)cc32)cc1	4.11	2.56	8.04	-1.35	-4.25	10.4	19.3	10.6	19	11.1	14.2	1.59	2.86	4.69	5.55	9.93	10.6	5.69	22.3	1.88
NC(=O)c1cc(-c2ccncc2)cc(-c2ccccc2)c1N	3.97	4.41	4.63	0.2	-0.82	-1.87	-2.65	-1.34	-0.01	-2.69	-2.35	1.2	1.19	-0.48	-0.33	1.32	-0.36	4.42	8.02	5.42
COc1ccc2ncn(-c3cc(O[C@H](C)c4ccccc4Cl)c(C(N)=O)s3)c2c1	-1.4	2.08	4.15	-2.83	-2.54	0.23	0.19	2.58	1.99	3.77	1.29	-3.36	-2.8	1.56	1.62	3.18	2.49	3.24	2.92	3.81
COc1cccc(-n2cnc3c(N/N=C/c4ccncc4)ncnc32)c1	1.18	-1.07	-1.61	-2.88	-5.3	0.34	0.31	-0.94	-0.32	-0.67	-2.81	-3.07	-0.03	-0.39	-0.48	-0.9	-2.07	1.01	6.09	1.08
CCS(=O)(=O)c1ccc(OC)c(Nc2ncc(-c3cccc(-c4ccccc4F)c3)o2)c1	3.98	1.21	11.6	1.15	1.5	1.03	2.03	-0.11	-0.35	-0.16	-0.11	1.37	-3.8	0.06	-0.23	1.08	1.04	1.41	0.75	-0.41
CCS(=O)(=O)c1ccc(OC)c(Nc2ncc(-c3ccccc3Cl)o2)c1	3.37	1.45	1.43	2.52	0.4	5.3	5.1	-1.42	-0.76	4.59	4.97	-0.26	5.11	0.24	-0.21	2.9	3.29	0.31	0.38	1.45
N#Cc1ccc(Oc2nccc(-c3c(-c4ccc(F)cc4)ncn3C3CCNCC3)n2)cc1	0.01	3.46	5.08	-1.84	6.38	1.81	-0.27	4.28	4.2	2.55	-0.22	1.3	3.06	1.77	1.32	13.9	30.8	0.23	3.06	1.6
FC(F)(F)c1cccc(Nc2nccc(-c3cnn4nc(-c5ccccc5)ccc34)n2)c1	-0.96	0.96	-1.12	1.79	-1.25	3.93	1.39	0.57	1.27	3.36	1.95	-0.23	2.76	1.22	-0.44	3.72	2.87	2.35	2.53	3.77
CCc1nccc2c1nc(-c1nonc1N)n2CC	2.34	2	3.76	2.07	1.55	1.61	-3.41	-1.09	-0.94	0.87	2.17	-1.22	4.54	-0.33	-0.34	0.57	2.5	1.68	1.49	1
O=C(Nc1ccc(Oc2ccc3[nH]c(NC(=O)c4ccccc4)nc3c2)cc1)Nc1cc(C(F)(F)F)ccc1F	2.85	2.01	4.57	-0.56	-0.86	4.82	5.63	1.47	3.89	4.99	5.19	-1.34	-0.03	1.97	1.81	4.88	16.7	2.51	5.14	3.79
